Our source for the inhibition values is PubChem BioAssay AID738 (SRMLSC, 2007).

Screen size: about 98,000 compounds; about 4,900 (5%) were called active. No stated cut-off is given here; in the data, active means inhibition above about 30%; inactive means the rest. Only a selection was taken, and actives are over-represented in it overall.

The nature of the assay: yeast control strain growth suppression – counter-screen for post-Golgi transport modulator project, primary screen (AID 738). The following applies: efflux-deficient yeast background strain, growth absorbance A615, 16 h; at 10 µM; stronger effect = higher value. In general terms: The purpose of a counterscreen is to sort out artefacts and off-target activity.
In the case of `CCOC(=O)Nc1ccc(S(=O)(=O)N(C)C(C)C)cc1`, the inhibition is 4.8% (inactive).

For `N/C(=N\OC(=O)CCc1ccccc1)c1ccc(Cl)cc1`, the inhibition was 16.6% (inactive).

On to `COc1ccc(C2Nc3ccccc3C(=O)N2Cc2ccccc2)cc1Cn1nnc2ccccc21` (configuration not stated), for which the inhibition was 13.4% (inactive).

For `CCN(CC)S(=O)(=O)c1cc([N+](=O)[O-])ccc1NNC(=O)Nc1ccccc1`, the inhibition is 5.17% (inactive).

As to `CCOC(=O)Cc1csc(NC(=O)C(C)(C)C)n1`, the inhibition is 50.5% (active).

In the case of `COc1ccc(CCNC(=O)COC(=O)c2ccc[nH]c2=O)cc1`, the inhibition is 8.99% (inactive).

For `Cc1cc(C)c(S(=O)(=O)NCC2CCC(C(=O)NCc3ccc4c(c3)OCO4)CC2)c(C)c1` (configuration not stated), the inhibition is 15.2% (inactive).

With `COc1ccc(N(CC(=O)N/N=C/c2cccc3c2OCCO3)S(=O)(=O)c2ccc(NC(C)=O)cc2)cc1`, the inhibition was 0.15% (inactive).

On to `CC1(C)CC(=O)C2=C(C1)N=C1SCCC(=O)N1C2c1ccc(C(F)(F)F)cc1` (configuration not stated), for which the inhibition was 10.4% (inactive).

For the compound `COc1ccc(-c2ccc(Nc3ccc(S(=O)(=O)N4CCCC4)cc3)nn2)cc1OC`, the inhibition is -1.56% (inactive).

For `CC1CN(c2nc(-c3ccccc3)nnc2-c2ccccc2)CC(C)O1` (configuration not stated), the inhibition was 31.6% (active).

On to `CCOc1cc(NC(=O)c2ccco2)c(OCC)cc1NC(=O)COc1ccccc1`, for which the inhibition is 6.65% (inactive).

Regarding `CCCCn1c(=S)[nH]c2cc(S(=O)(=O)N3CCCCC3)ccc21`, the inhibition is 6.51% (inactive).

On to `O=C1OC(c2ccc(Cl)cc2)=N/C1=C\c1cccnc1`, for which the inhibition was -10.4% (inactive).

In the case of `Cc1cccc2cc(CN(Cc3ccc4c(c3)OCO4)Cc3nnnn3C3CCCC3)c(=O)[nH]c12`, the inhibition is 20.4% (inactive).

As for `O=C(Nc1ncccn1)c1cccs1`, the inhibition is 5.69% (inactive).

Consider `CCOc1ccc2nc(NCCNS(=O)(=O)c3ccccc3)c(C#N)cc2c1`, for which the inhibition is -2.23% (inactive).

On to `Cc1ccc(N2C(=O)C(Cc3ccccc3)NC2=S)cc1` (configuration not stated), for which the inhibition is 5.73% (inactive).

Regarding `COC(=O)NC1(C(F)(F)F)NC(=O)N(C2CCCCC2)C1=O` (configuration not stated), the inhibition was -7.51% (inactive).

For `CC1C/C(=N/NC(=O)c2cccs2)CC(C)(C)C1` (configuration not stated), the inhibition is 9.76% (inactive).

Consider `O=C(CN1CCN(S(=O)(=O)c2ccc(Cl)s2)CC1)NCc1ccc(Cl)cc1`, for which the inhibition is 15.8% (inactive).

As for `NC(=O)c1nsc(C(=O)N(CC(=O)NCc2ccc(F)cc2)Cc2ccco2)c1N`, the inhibition was -18.4% (inactive).

`COc1ccc2c(c1)CCc1c(C(=O)N3CCc4ccccc4C3)noc1-2`: the inhibition is 44.9% (active).

Take `Cc1ccccc1-c1nnc(SCC(=O)NCc2ccc3c(c2)OCO3)n1C`: the inhibition is 12.7% (inactive).

Take `CCn1c(=O)c(=O)n(CC)c2cc(S(=O)(=O)N3CCc4ccccc43)ccc21`: the inhibition was 12.6% (inactive).

Turning to `Cc1cc(C(=O)Nc2c(C)n(C)n(-c3ccccc3)c2=O)cs1`, the inhibition is 2.08% (inactive).

Take `COc1ccc(OC)c(Nc2nc(-c3ccc(O)c(O)c3)cs2)c1`: the inhibition was 34.6% (active).

Turning to `CCc1cc(C(c2ccccc2OC)N2CCOCC2)c(NC(=O)c2ccccc2)s1` (configuration not stated), the inhibition is 14.6% (inactive).

In the case of `CC(C)N(c1ccccc1)c1ncnc(NCCC(=O)O)c1[N+](=O)[O-]`, the inhibition is 5.97% (inactive).

With `CCOC(=O)N1CCN(C(=O)c2ccc(S(=O)(=O)c3ccc(C)cc3)c(NC(C)=O)c2)CC1`, the inhibition is 7.81% (inactive).

For `Cc1ccc(Cl)cc1NC(=O)COC(=O)C1CCCCC1`, the inhibition is -5.31% (inactive).

On to `O=C(Nc1ccc2c(c1)OCCO2)c1cnccn1`, for which the inhibition was 14.2% (inactive).

With `c1ccc(-c2cn3c(n2)CCc2ccc4cccnc4c2-3)cc1`, the inhibition is 42.3% (active).

As to `O=C(COc1ccc(/C=N/NS(=O)(=O)c2ccccc2)cc1)NCCc1ccccc1`, the inhibition was 5.69% (inactive).

Take `CC(=O)Nc1ccccc1C(=O)C(=O)Nc1ccc(F)cc1`: the inhibition is 4.22% (inactive).

Regarding `Cc1ccc(SCC(=O)c2sc(-c3ccccc3)nc2C)cc1`, the inhibition is -6.19% (inactive).

As to `Cc1c(C#N)c(NC(=O)c2ccccc2)n(Cc2ccccc2)c1C`, the inhibition is 8.33% (inactive).

Consider `Cc1nc2cc(NC(=O)NCc3ccccc3)ccc2o1`, for which the inhibition was 12.9% (inactive).

Consider `COc1ccc(C2C=C(c3ccc(Br)cc3)Nc3nc(NS(C)(=O)=O)nn32)cc1` (configuration not stated), for which the inhibition is -3.73% (inactive).

Regarding `O=c1c2ccccc2oc2nc3n(c(=O)c12)CCCS3`, the inhibition is 0.28% (inactive).

As for `Cc1nc(SCC(=O)N2CCc3ccccc3C2)c2c(C)c(C)sc2n1`, the inhibition was 49.5% (active).

Consider `COc1ccc(C(=S)Nc2ccccc2)cc1`, for which the inhibition is -2.5% (inactive).

On to `COc1ccccc1N1CCN(Cc2ccc(OC)c3ccccc23)CC1`, for which the inhibition was 34.9% (active).

In the case of `COc1cc(/C=N/O)cc(Br)c1OCc1cccc(Cl)c1`, the inhibition was 68% (active).

Take `CCCN(CCC)C(=O)C1c2ccccc2Oc2ccccc21`: the inhibition was 31.5% (active).

With `Cc1cc(NC(=O)CN2CCCC(C)C2)n(-c2nc3ccccc3s2)n1` (configuration not stated), the inhibition was 19.3% (inactive).

Take `COc1ccc(NC(=S)N2N=CCC2c2ccccc2)cc1` (configuration not stated): the inhibition was 10.8% (inactive).

In the case of `COCCCNC(=O)C1CC(=O)N(CCc2ccccc2)C1` (configuration not stated), the inhibition was 5.92% (inactive).

For `Cc1cc(C)cc(NS(=O)(=O)c2ccc(Oc3ncc(C(F)(F)F)cc3Cl)cc2)c1`, the inhibition is 33% (active).

With `COC(=O)Cc1cc(=O)oc2c(C)c(O)ccc12`, the inhibition is 7.59% (inactive).

As for `O=C(CCN1C(=O)c2ccncc2C1=O)Nc1ccc2c(c1)OCCO2`, the inhibition was 30.7% (active).

On to `CCOc1c2ccc(C(=O)NCc3ccc4c(c3)OCO4)cc2nn1C`, for which the inhibition was 24.1% (inactive).

Turning to `Cc1cccc(Cn2c(SCCO)nc3c2c(=O)n(C)c(=O)n3C)c1`, the inhibition is 3.8% (inactive).

Regarding `COc1ccc2nc(N3CCCC(O)C3)c(C#N)cc2c1` (configuration not stated), the inhibition is 6.9% (inactive).

For the compound `O=C(NC1=NCCS1)[C@H](Cc1ccccc1)N1C(=O)c2ccccc2C1=O`, the inhibition was -1.98% (inactive).

For `CCC(=O)NC(=Nc1nc2ccccc2s1)NC(=O)CC`, the inhibition is 35.9% (active).

In the case of `COC(=O)c1ccccc1NC(=O)CN(Cc1ccc(Cl)cc1)S(C)(=O)=O`, the inhibition is 20.7% (inactive).

For the compound `CCn1c(C)nc2c1C(=O)c1ccccc1C2=O`, the inhibition was 4.03% (inactive).

`CCC(=O)c1c[nH]c(C(=O)NCC2CCCO2)c1` (configuration not stated): the inhibition is -1.27% (inactive).

In the case of `O=C(NCCc1ccccn1)c1ccc(COc2ccccc2)o1`, the inhibition is -1.77% (inactive).

As for `C=CCNC(=O)c1cc2nc(C3CC3)cc(C(F)F)n2n1`, the inhibition was 11% (inactive).

As to `c1ccc(-n2nnnc2NC2CCCCCC2)cc1`, the inhibition was 2.73% (inactive).

Take `O=C(N/N=C/c1ccc(O)c(O)c1)C1c2ccccc2Oc2ccccc21`: the inhibition was 2.52% (inactive).

Turning to `CCOc1ccc(NC(=O)CCS(=O)(=O)c2cccc3nsnc23)cc1`, the inhibition was 32.5% (active).

For `O=c1cc(CN2CCN(c3cccc(Cl)c3)CC2)c2cc3c(cc2o1)CCCC3`, the inhibition was 1.31% (inactive).

In the case of `COc1ccccc1N1CC(C(=O)Nc2ccc(S(=O)(=O)N3CCOCC3)cc2)CC1=O` (configuration not stated), the inhibition was 5.2% (inactive).

As for `Cc1ccsc1C(C(=O)NC1CCCCC1)N(C(=O)Cc1cccs1)C1CC1` (configuration not stated), the inhibition was 34.2% (active).

On to `O=C(CSc1nnc(-c2ccco2)n1Cc1ccccc1)NC(=O)NCc1ccco1`, for which the inhibition was -1.05% (inactive).

For `COc1ccccc1NC(=S)NC(=O)C(C)C`, the inhibition is 12.3% (inactive).

In the case of `CSc1cc(C)n(-c2ccccc2C)c(=S)c1C(C)=O`, the inhibition is 4.46% (inactive).

As for `NC(=O)C1CCN(C(=O)c2ccc(-c3ccccc3)cc2)CC1`, the inhibition was 6.88% (inactive).

As for `COCCCNCC(=O)Nc1sc(C)c(C)c1C(=O)OC`, the inhibition is 5.81% (inactive).

Regarding `O=C(Nc1ccc(Br)cc1)C1CCC(=O)N1Cc1ccccc1Cl` (configuration not stated), the inhibition is -0.46% (inactive).

As to `COC(=O)/C=C/C(=O)NCc1ccco1`, the inhibition was 4.81% (inactive).

As to `CN1CCN(c2ccc(NC(=O)COc3ccc(Cl)cc3Cl)cc2)CC1`, the inhibition was 5.47% (inactive).

As to `Cc1cccc(CSc2nnc(Cn3c(=O)sc4ccccc43)n2C)c1`, the inhibition is 13.1% (inactive).

In the case of `Cc1cc2cc3c(cc2nc1SCC(=O)Nc1c(C)cccc1C)CCC3`, the inhibition was 13.7% (inactive).

As to `CCC(C)(C)n1nnnc1C(c1cccs1)N1CCN(Cc2ccccc2)CC1` (configuration not stated), the inhibition was 3.99% (inactive).

On to `CC(C)(C)c1cc2cccnc2n1Cc1ccccc1`, for which the inhibition is 7.46% (inactive).

Take `O=C1/C(=C/c2cccs2)CCc2ccccc21`: the inhibition was 12.8% (inactive).

In the case of `Cc1ccc2c(c1)-c1c(ssc1=S)C(C)(C)N2C(=O)CN1C(=O)c2ccccc2C1=O`, the inhibition was 60.3% (active).

For `S=C(NCc1ccc(Cl)cc1)NC12CC3CC(CC(C3)C1)C2`, the inhibition was 69.2% (active).

On to `CCCc1nc2ccccc2c(C(=O)OCC(=O)c2ccc3c(c2)NC(=O)CO3)c1CC`, for which the inhibition is 2.23% (inactive).

`O=C(CNCCO)NC12CC3CC(CC(C3)C1)C2`: the inhibition was 33.3% (active).

For the compound `O=C1c2ccccc2C(=O)c2c1cccc2N1CCN(Cc2ccccc2)CC1`, the inhibition was 17.7% (inactive).

With `COc1ccccc1N1CCN(Cc2nnnn2CCc2ccccc2)CC1`, the inhibition was 7.81% (inactive).

Turning to `CCOc1ccc(Nc2nc(Cc3nnc(SCC(=O)NC4CCCC4)n3C)cs2)cc1`, the inhibition is 5.32% (inactive).

Regarding `CCCCC(CCC(=O)Nc1ccc(C(=O)OCC)cc1)C(=O)O` (configuration not stated), the inhibition is -4.81% (inactive).

In the case of `CCOC(=O)N1CCN(C(=O)c2cc3c(-c4ccc(Cl)cc4)nn(C)c3s2)CC1`, the inhibition was 22.3% (inactive).

Turning to `Cc1ccc(-c2nnc(-n3nnc4ccccc43)c3ccccc23)cc1`, the inhibition was 12% (inactive).

For `Cc1ccc2nc(/C(C#N)=C\c3ccc(OC(=O)c4cccs4)cc3)[nH]c2c1`, the inhibition is -11.1% (inactive).

With `COc1cc(OC)c(NC(=O)c2ccc(Br)o2)cc1Cl`, the inhibition is 2.65% (inactive).

Consider `O=C(CCCCn1c(=O)[nH]c2ccccc2c1=O)NCc1ccc2c(c1)OCO2`, for which the inhibition was 1% (inactive).

In the case of `CCOC(=O)c1ccc(N2C(=O)CC(N3CC(C)OC(C)C3)C2=O)cc1` (configuration not stated), the inhibition was 7.03% (inactive).

Take `O=C(CCC(=O)c1cccs1)NCc1ccccc1`: the inhibition was -10% (inactive).

With `Cc1ccc(-c2noc(CSc3nnc(-c4ccccc4)n3C)n2)cc1`, the inhibition was 22.3% (inactive).

For `COc1ccccc1N(C)S(=O)(=O)c1ccc(C(=O)N2CCC(C(N)=O)CC2)cc1`, the inhibition is 1.96% (inactive).

By inhibition is commonly meant the relative decrease from the control value, in per cent.
